The results in this text go back to the supplement of paper PMC3414501.

Counter-ions that a name gives are not always drawn.
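Further: active if sensitivity score above 5.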

The test system of the test is S. cerevisiae SK1 pCDA2-eGFP (USY613), sporulating. Put plainly: CDA2-GFP sporulation assay sensitivity score (z-score vs DMSO controls); higher = stronger inhibition of sporulation, active = hit call of the paper.
For the compound `Cc1cn([C@H]2C=C[C@@H](CO)O2)c(=O)[nH]c1=O` [Stavudine] (stock concentration (mM, diluted 1:100): 10), the “CDA2-GFP sporulation assay sensitivity score” value is -1.16 (inactive).

Regarding `CO[C@H]1/C=C/O[C@@]2(C)Oc3c(C)c(O)c4c(c3C2=O)C2=NC3(CCN(CC(C)C)CC3)NC2=C(NC(=O)/C(C)=C\C=C\[C@H](C)[C@H](O)[C@@H](C)[C@@H](O)[C@@H](C)[C@H](OC(C)=O)[C@@H]1C)C4=O` [Rifabutin] (stock concentration (mM, diluted 1:100): 10), the “CDA2-GFP sporulation assay sensitivity score” value is 6 (inactive).

For the compound `CC(=O)[C@]1(O)Cc2c(O)c3c(c(O)c2[C@@H](O[C@H]2C[C@H](N)[C@H](O)[C@H](C)O2)C1)C(=O)c1ccccc1C3=O` [Idarubicin hydrochloride] (stock concentration (mM, diluted 1:100): 9.3), the “CDA2-GFP sporulation assay sensitivity score” value was -0.06 (inactive).

For the compound `CCC(=O)NS(=O)(=O)c1ccc(-c2c(-c3ccccc3)noc2C)cc1` [Parecoxib] (stock concentration (mM, diluted 1:100): 9.8), the “CDA2-GFP sporulation assay sensitivity score” value is 5.02 (inactive).

For `Nc1nc(Cl)nc2c1ncn2[C@@H]1O[C@H](CO)[C@@H](O)[C@H]1O` [2-Chloroadenosine] (stock concentration (mM, diluted 1:100): 10), the “CDA2-GFP sporulation assay sensitivity score” value was -0.44 (inactive).

As to `CC=CC(=O)N(CC)c1ccccc1C` [Crotamiton] (stock concentration (mM, diluted 1:100): 10.3), the “CDA2-GFP sporulation assay sensitivity score” value was 2.32 (inactive).

As to `Cc1onc(-c2ccccc2)c1-c1ccc(S(N)(=O)=O)cc1` [Valdecoxib] (stock concentration (mM, diluted 1:100): 10), the “CDA2-GFP sporulation assay sensitivity score” value is -1.13 (inactive).

Turning to `Nc1nc(Cl)nc2c1ncn2[C@H]1C[C@H](O)[C@@H](CO)O1` [2-Chloro-2-Deoxyadenosine] (stock concentration (mM, diluted 1:100): 10), the “CDA2-GFP sporulation assay sensitivity score” value was 1.98 (inactive).

In the case of `CCN1CCC[C@H]1CNC(=O)c1cc(S(N)(=O)=O)ccc1OC` [Levosulpiride] (stock concentration (mM, diluted 1:100): 10), the “CDA2-GFP sporulation assay sensitivity score” value is 0.11 (inactive).

Regarding `Cc1occc(=O)c1O` [Maltol] (stock concentration (mM, diluted 1:100): 10), the “CDA2-GFP sporulation assay sensitivity score” value is 1.2 (inactive).

For `C[C@@H]1C[C@H]2[C@@H]3CCC4=CC(=O)C=C[C@]4(C)[C@@]3(F)[C@@H](O)C[C@]2(C)[C@H]1C(=O)CO` [Desoximetasone] (stock concentration (mM, diluted 1:100): 10), the “CDA2-GFP sporulation assay sensitivity score” value is 0.62 (inactive).

Turning to `CCOC(=O)[C@H](CCc1ccccc1)N[C@@H](C)C(=O)N1[C@H](C(=O)O)C[C@@H]2CCC[C@@H]21` [Ramipril] (stock concentration (mM, diluted 1:100): 10), the “CDA2-GFP sporulation assay sensitivity score” value is 0.92 (inactive).

Consider `O=C1c2c(O)cc(O)cc2OC(c2ccc(O)c(O)c2)C1O` (centres undefined) [Taxifolin] (stock concentration (mM, diluted 1:100): 10.1), for which the “CDA2-GFP sporulation assay sensitivity score” value was -0.02 (inactive).

For the compound `CCOC(=O)[C@@]1(CCCCCCOc2ccc(Cl)cc2)CO1` [Etomoxir] (stock concentration (mM, diluted 1:100): 10), the “CDA2-GFP sporulation assay sensitivity score” value is 5.49 (inactive).

Turning to `CN1[C@@H](CC(=O)c2ccccc2)CCC[C@H]1C[C@H](O)c1ccccc1` [Lobeline hydrochloride] (stock concentration (mM, diluted 1:100): 10), the “CDA2-GFP sporulation assay sensitivity score” value is 2.99 (inactive).

For `Cc1nc2n(c(=O)c1CCN1CCC(c3noc4cc(F)ccc34)CC1)CCCC2` [Risperidone] (stock concentration (mM, diluted 1:100): 10), the “CDA2-GFP sporulation assay sensitivity score” value is -0.4 (inactive).

On to `COc1cccc2c1C(=O)c1c(O)c3c(c(O)c1C2=O)C[C@@](O)(C(=O)CO)C[C@@H]3O[C@H]1C[C@H](N)[C@H](O)[C@H](C)O1` [Doxorubicin hydrochloride] (stock concentration (mM, diluted 1:100): 9.4), for which the “CDA2-GFP sporulation assay sensitivity score” value is 0.3 (inactive).

As to `CC[C@H](C)C(=O)O[C@H]1C[C@H](O)C=C2C=C[C@H](C)[C@H](CC[C@@H](O)C[C@@H](O)CC(=O)O)[C@H]21` [Pravastatin sodium] (stock concentration (mM, diluted 1:100): 9.5), the “CDA2-GFP sporulation assay sensitivity score” value was -1.3 (inactive).

As for `COc1cc(OC)c(C(=O)CCCN2CCCC2)c(OC)c1` [Buflomedil hydrochloride] (stock concentration (mM, diluted 1:100): 8.9), the “CDA2-GFP sporulation assay sensitivity score” value was -0.24 (inactive).
